Source: PubChem BioAssay AID588689 (Southern Research Specialized Biocontainment Screening …, 2011)
About 1,000 (0.29%) of roughly 340,000 compounds were called active. Cut-off read from the data, not from the text of the source: inconclusive = inhibition above about 29% without an active follow-up result; inactive = below that. Only a sample is shown. Potency and affinity values are given separately.

Target: Genome polyprotein (Dengue virus type 2 (strain 16681-PDK53)) (UniProt P29991)
Assay: Dengue-2 NS5 methyltransferase inhibitors, primary screen, biochemical, confirmation dose response (AID 588689)
Conditions: Dengue-2 NS5 methyltransferase capping enzyme assay, at 25 µM, stronger effect = higher value
[1] = measured here: pilot screen replicate inhibition

Compound | inhibition | inhibition [1]
COc1ccc(NC(=O)CN2CCN(S(=O)(=O)N(C)C)CC2)cc1 | 2.61% (inactive) | 3.63%
Cc1c(C(=O)c2ccc(Cl)c(Cl)c2)cnc2cc3c(cc12)OCO3 | 0.78% (inactive) | 
Nc1c(C(=O)O)sc2nc(-c3ccccc3)cc(-c3ccccc3)c12 | -27% (inactive) | 
Nc1c(C(=O)O)sc2nc(-c3ccccc3)cc(-c3ccc(F)cc3)c12 | -4.6% (inactive) | 
CCOC(=O)CC1COc2ccccc2N1C(=O)c1cccc([N+](=O)[O-])c1 (stereo unspecified) | -0.68% (inactive) | 
CCOc1ccc(N2C(=O)CC(N(Cc3ccco3)C(=O)CCC(=O)O)C2=O)cc1 (stereo unspecified) | -7.79% (inactive) | 
Cc1c(C(=O)OCC(=O)NC2CC2)oc2ccc(Br)cc12 | 4.33% (inactive) | 
CNCc1ccccc1Sc1cccc(O)c1 | -3.83% (inactive) | 
CNCc1ccccc1Sc1cc(O)ccc1O | -2.55% (inactive) | 
Cc1cc(NC(=O)CSc2ccccn2)cc(NC(=O)CSc2ccccn2)c1 | -6.51% (inactive) | 
O=C(O)c1cccc(NS(=O)(=O)c2ccc(Oc3ccc(S(=O)(=O)Nc4cccc(C(=O)O)c4)cc3)cc2)c1 | 13.8% (inactive) | 
O=C(O)c1cccc(NS(=O)(=O)c2ccc3c(c2)C(=O)c2ccccc2C3=O)c1 | 16.2% (inactive) | 
O=C(O)c1cccc(S(=O)(=O)Nc2ccc(-c3ccccc3)cc2)c1 | -3.98% (inactive) | 
O=C1c2ccccc2C(=O)c2cc(S(=O)(=O)Nc3ccccc3)ccc21 | -0.73% (inactive) | 
O=C(O)c1ccc(F)c(S(=O)(=O)Nc2ccccc2Cl)c1 | 4.09% (inactive) | 
O=C(O)c1ccc(NS(=O)(=O)c2cc(Cl)ccc2Cl)cc1 | -2.78% (inactive) | 
O=C(O)c1ccc(Cl)c(S(=O)(=O)Nc2ccc(S(=O)(=O)N3CCCC3)cc2)c1 | -5.16% (inactive) | 
O=C(O)c1ccc(Cl)c(S(=O)(=O)Nc2ccccc2Cc2ccccc2)c1 | -0.83% (inactive) | 
CC1(C)C2CCC1(CS(=O)(=O)NCc1ccc(C(F)(F)F)cc1)C(=O)C2 (stereo unspecified) | -2.61% (inactive) | 
CCOC(=O)N1CCN(Cc2nc3ccc([N+](=O)[O-])cc3c(=O)n2-c2ccc(OC)cc2OC)CC1 | -7.83% (inactive) | 
Cc1ccc(C2(C)NC(=O)N(CC(=O)NNC(=O)c3cc(C)oc3C)C2=O)cc1 (stereo unspecified) | -2.16% (inactive) | 
CC1CC1C(=O)N(C)CC(=O)Nc1ccccc1Br (stereo unspecified) | -5.16% (inactive) | 
Cc1cc(C(=O)OC(C)C(=O)NC2CCCCC2)c(C)o1 (stereo unspecified) | 3.67% (inactive) | 
O=C(NC1CC2CCCC(C1)N2CC(=O)N1CCCc2ccccc21)C1CCCCC1 (stereo unspecified) | -6.56% (inactive) | 
Cc1cccc(-n2cnc3sc(C)c(C)c3c2=O)c1 | 3.09% (inactive) | 
O=C(O)c1ccc(COc2ccc(CO)cc2Cl)cc1 | -1.37% (inactive) | 

Compound | inhibition | inhibition [1]
COC(=O)c1ccc(COc2ccc(/C=N/Nc3cccc(C(=O)O)c3)cc2)cc1 | 8.5% (inactive) | 
COC(=O)c1ccc(COc2ccccc2/C=N/NS(=O)(=O)c2ccccc2)cc1 | -8.06% (inactive) | 
C=CCc1cc(C=O)cc(OC)c1OCc1ccc(C(=O)O)cc1 | -5.83% (inactive) | 
O=C1NC(=S)N/C1=C\c1ccccc1OCc1ccc(C(=O)O)cc1 | -6.96% (inactive) | 
CN1C(=O)S/C(=C\c2ccccc2OCc2ccc(C(=O)O)cc2)C1=O | 2.95% (inactive) | 
COc1cc(/C=C2/NC(=O)NC2=O)cc(Br)c1OCc1ccc(C(=O)O)cc1 | -4.44% (inactive) | 
O=C(O)c1ccc(COc2ccccc2/C=C2/NC(=O)N(c3cccc(Cl)c3)C2=O)cc1 | 6.55% (inactive) | 
Cc1cccc(C(=O)OCC(=O)Nc2c(C)n(C)n(-c3ccccc3)c2=O)c1O | -4.38% (inactive) | 
N#Cc1ccc(NC(=O)c2sc3cc(C(F)(F)F)cnc3c2-c2cccs2)cc1 | -3.46% (inactive) | 
CC(C)CN(C(=O)c1ccc(N2CCCC2=O)cc1)C1CCS(=O)(=O)C1 (stereo unspecified) | 2.16% (inactive) | 
COc1ccc(N(C(=O)c2ccco2)C(C(=O)NC2CCCC2)c2ccc(OC)c(OC)c2)cc1 (stereo unspecified) | -4.04% (inactive) | 
N#Cc1ccc2ccn(CC(=O)NCc3ccco3)c2c1 | -5.46% (inactive) | 
O=C(CCn1cnc2ccccc2c1=O)Nc1ccc(Cl)c(Cl)c1 | 1.31% (inactive) | 
O=C(COc1ccccc1/C=C\c1nc(O)c([N+](=O)[O-])c(=O)[nH]1)Nc1ccccc1 | 2.19% (inactive) | 
CCOc1ccccc1/C=C\c1nc(O)c([N+](=O)[O-])c(=O)[nH]1 | 5.29% (inactive) | 
COc1cccc(/C=N/Nc2ccc([N+](=O)[O-])cc2)c1O | -38.8% (inactive) | 
COc1cccc(/C=C/c2ccccn2)c1O | -0.77% (inactive) | 
CCCCCCSc1cc(-c2nc3cc(C)ccn3c2NC2CCCCC2)ccc1OC | -8.81% (inactive) | 
O=C(c1ccc(Cn2c(=O)[nH]c3ccsc3c2=O)cc1)N1CCN(c2ccccc2)CC1 | -1.16% (inactive) | 
COc1ccc(CN(C)C(=O)c2cccc(NS(=O)(=O)c3ccccc3)c2)c(OC)c1 | 0.32% (inactive) | 
O=C(CN(c1ccc(F)cc1)S(=O)(=O)c1ccccc1)NC1CCCCCC1 | 0% (inactive) | 
Cc1ccc(/C=C/c2nc3sc(C(=O)O)c(C)c3c(=O)[nH]2)cc1[N+](=O)[O-] | -2.44% (inactive) | 
COc1cccc(CNC(=O)Cn2ccc3cc(S(=O)(=O)N4CCCC4)ccc32)c1 | -0.45% (inactive) | 
COc1ccc(N(C(=O)Cn2nnc(-c3ccc(Cl)cc3)n2)C(C(=O)NCC2CCCO2)c2ccncc2)cc1 (stereo unspecified) | -2.22% (inactive) | 
CCOC(=O)c1nn(-c2ccc(C)cc2)c(=O)c2c(N)scc12 | 12.4% (inactive) | 
COc1ccc(/C=N/NC(=O)c2nn(-c3ccccc3)c(=O)c3c(N)scc23)cc1 | 50% (inactive) | 

Compound | inhibition | inhibition [1]
CCOC(=O)c1nn(-c2ccccc2)c(=O)c2c(N)scc12 | 7.81% (inactive) | 
COc1ccc(/C=N/NC(=O)c2nn(-c3ccc(Cl)cc3)c(=O)c3c(N)scc23)cc1 | 65.9% (inactive) | 10.3%
Cc1ccc2c(c1)NC(=O)c1cccnc1N2 | -0.54% (inactive) | 
Cc1nnc(SC(C)C(=O)N(C)C2CCCCC2)n1N (stereo unspecified) | -0.37% (inactive) | 
CCOc1cc(C(=O)NCCC(=O)N2CCC3(CC2)NCCc2[nH]cnc23)cc(OCC)c1OCC | -6.21% (inactive) | 
CCCCN1CC[C@H]2C=CC[C@@H](C(=O)N3CCN(c4ccccc4)CC3)[C@H]2C1=O | -5.46% (inactive) | 
Cc1ccc(-n2nc(CN3CCOCC3)c(-c3ccccc3)c2N)cc1Cl | -2.18% (inactive) | 
O=Cc1cc(N=Nc2ccccc2Cl)ccc1O | 11.1% (inactive) | 
O=Cc1cc(N=Nc2ccc(S(=O)(=O)O)cc2)ccc1O | 14.6% (inactive) | 
CCOC(=O)c1sc(Nc2ccc(OCC)cc2)nc1C | -9.95% (inactive) | 
COc1ccc(/C=C2/C(=O)N(c3c(F)c(F)c(F)c(F)c3F)N=C2C)cc1 | 27.1% (inactive) | 
Cc1ccc(NC(=C(C#N)C#N)c2ccccc2)cc1 | 6.86% (inactive) | 
O=C1C(=O)N(CCCn2ccnc2)C(c2ccc([N+](=O)[O-])cc2)/C1=C(\O)c1ccc2c(c1)OCCO2 (stereo unspecified) | -1.86% (inactive) | 
O=C(C[C@@H]1C/C=C\C[C@H](Cc2ccc(F)cc2)C(=O)OCCNC1=O)N[C@H](CO)Cc1ccccc1 | -4.01% (inactive) | 
O=[N+]([O-])c1ccc(O)c(C=Nc2ccc3c(c2)OCCO3)c1 | 2.55% (inactive) | 
O=[N+]([O-])c1cc(Br)cc(C=Nc2ccc3c(c2)OCO3)c1O | 17.9% (inactive) | 
O=C(O)c1ccc(NC2OC[C@@H](O)[C@H](O)[C@H]2O)cc1 (stereo partly specified) | 1.47% (inactive) | 
CC(=O)Nc1ccc(S(=O)(=O)NC2CC(=O)N(c3ccc(C)c(C)c3)C2)cc1 (stereo unspecified) | -8.06% (inactive) | 
CCCCn1c(N)c(N(CCC(C)C)C(=O)CCCc2nc3ccccc3s2)c(=O)[nH]c1=O | 0.96% (inactive) | 
CCSc1nc(O)c(C2OC(=O)c3c2ccc(OC)c3OC)c(=O)n1-c1ccccc1 (stereo unspecified) | -0.81% (inactive) | 
CCCSc1nc(O)c(C2OC(=O)c3c2ccc(OC)c3OC)c(=O)n1C (stereo unspecified) | 4.42% (inactive) | 
Cc1ccc(CNC(=O)Cn2c(=O)c3sccc3n(Cc3ccc([N+](=O)[O-])cc3)c2=O)cc1 | -4.46% (inactive) | 
COc1cc2c(cc1C1C(C#N)=C(N)OC3=C1C(=O)CC(C)(C)C3)OCO2 (stereo unspecified) | 2.7% (inactive) | 
COc1ccc(C(C(=O)NC(C)(C)C)N(C(=O)CNC(=O)c2cccs2)c2cccnc2)cc1OC (stereo unspecified) | 0.81% (inactive) | 
CCN(CCCNC(=O)C1CCN(S(=O)(=O)CC)CC1)c1ccccc1 | 0% (inactive) | 
CCOC(=O)C1CCN(c2c(NCCCN(CC)c3ccccc3)c(=O)c2=O)CC1 | -1.39% (inactive) | 

Compound | inhibition | inhibition [1]
N#Cc1c(NC(=O)C(=O)NCCCN2CCOCC2)sc2c1CCC2 | -10.5% (inactive) | 
COc1ccc(C(c2c(C)n(C)n(-c3ccccc3)c2=O)c2c(C)n(C)n(-c3ccccc3)c2=O)c(OC)c1OC | 4.27% (inactive) | 
COc1cccc(COC(=O)c2c(C)nn(-c3ccccc3)c2Cl)c1OC | -1.3% (inactive) | 
O=C(CC1(CC(=O)N2CCOCC2)CCCC1)Nc1ccccc1 | 1.1% (inactive) | 
Cc1c(C(c2ccc(C(=O)O)cc2)c2c(C)n(C)n(-c3ccccc3)c2=O)c(=O)n(-c2ccccc2)n1C | -3.92% (inactive) | 
Cc1ccc(C(C[N+](=O)[O-])c2c(C)[nH]n(-c3ccccc3)c2=O)cc1 (stereo unspecified) | 12.3% (inactive) | 
Cc1c(C(c2cccc(O)c2)c2c(C)n(C)n(-c3ccccc3)c2=O)c(=O)n(-c2ccccc2)n1C | 0.66% (inactive) | 
Cc1[nH]n(-c2ccccc2)c(=O)c1N=Nc1ccccc1C(=O)N1CCOCC1 | -1.82% (inactive) | 
Cc1c(C(c2ccc([N+](=O)[O-])cc2)c2c(C)n(C)n(-c3ccccc3)c2=O)c(=O)n(-c2ccccc2)n1C | -2.74% (inactive) | 
Cc1[nH]n(-c2ccccc2)c(=O)c1N=Nc1ccccc1O | -2.22% (inactive) | 
Cc1[nH]n(-c2ccccc2)c(=O)c1C(c1ccccc1C(=O)O)c1c(C)[nH]n(-c2ccccc2)c1=O | -2.59% (inactive) | 
Cc1[nH]n(-c2ccccc2)c(=O)c1C(C[N+](=O)[O-])c1ccc(F)cc1 (stereo unspecified) | 1.46% (inactive) | 
COC(=O)[C@@H]1C[C@@]2(O)[C@H](O)[C@H](O)[C@H](O)C[C@H]2N1Cc1cccc2ccccc12 | -3.14% (inactive) | 
Cc1nonc1CN(C)C(=O)CC1C(=O)NCCN1Cc1c(F)cccc1Cl (stereo unspecified) | 0% (inactive) | 
Cc1ccc(OCc2cc(C(=O)N3CCCC(O)C3)no2)cn1 (stereo unspecified) | 3.18% (inactive) | 
COc1ccc(-c2cc(C(F)(F)F)nc(NCc3cccs3)n2)cc1 | -0.64% (inactive) | 
Cc1csc(NC(=O)c2ccc(COc3ccccc3)o2)n1 | -0.81% (inactive) | 
COc1cccc(NC(=S)NC2CC3CCCC(C2)N3C2CCCC2)c1 (stereo unspecified) | -6.24% (inactive) | 
CCCCCN(C(=O)CCC(=O)OCc1cccc(C(F)(F)F)c1)c1c(N)n(CCCC)c(=O)[nH]c1=O | -5.15% (inactive) | 
Cc1[nH][nH]c(=O)c1C(c1ccc(O)c([N+](=O)[O-])c1)c1c(C)[nH][nH]c1=O | 5.19% (inactive) | 
O=c1c2cc([N+](=O)[O-])cc([N+](=O)[O-])c2[nH]n1-c1ccccc1 | 22.2% (inactive) | 
Cc1[nH]n(-c2ccccc2)c(=O)c1N=Nc1cccc([N+](=O)[O-])c1 | -3.97% (inactive) | 
Cc1[nH]n(-c2cccc([N+](=O)[O-])c2)c(=O)c1-c1ccccc1 | -10.7% (inactive) | 
COc1ccc(-n2c3c(cc(C(=O)NC4CCSC4=O)c2=O)C(=O)CC(C)(C)C3)cc1 (stereo unspecified) | 3.46% (inactive) | 
CC1(C)CC(=O)C=C(c2ccc3ccccc3c2)C1 | 6.35% (inactive) | 
CC1CCCN(CCC(=O)Nc2ccc3c(c2)CCC3)C1 (stereo unspecified) | -0.41% (inactive) | 
